Laboratory results as given in PubChem BioAssay (NCATS).
Records with an inconclusive call do not appear. Active and inactive are the calls of the source. Calls come from the whole dose curve; as a rule, active = well fitted curve in the direction sought with a large enough effect; inconclusive = small, poorly fitted or top-dose-only effect, or another doubt; inactive = no such curve, though single readings can be large; an effect the other way counts as inactive or inconclusive.

Key:
[1] = biological target: ATP-dependent 6-phosphofructokinase (Trypanosoma brucei brucei) (UniProt O15648); test: qHTS Assay to Find Inhibitors of T. brucei phosphofructokinase: hit validation (AID 492961);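 note: luminescence reports ADP formed as PFK phosphorylates fructose-6-phosphate with ATP; % is set by controls: 0 for no effect and ±100 for the full control effect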
Sequence of ATP-dependent 6-phosphofructokinase (Trypanosoma brucei brucei) (O15648 whole entry, looked up): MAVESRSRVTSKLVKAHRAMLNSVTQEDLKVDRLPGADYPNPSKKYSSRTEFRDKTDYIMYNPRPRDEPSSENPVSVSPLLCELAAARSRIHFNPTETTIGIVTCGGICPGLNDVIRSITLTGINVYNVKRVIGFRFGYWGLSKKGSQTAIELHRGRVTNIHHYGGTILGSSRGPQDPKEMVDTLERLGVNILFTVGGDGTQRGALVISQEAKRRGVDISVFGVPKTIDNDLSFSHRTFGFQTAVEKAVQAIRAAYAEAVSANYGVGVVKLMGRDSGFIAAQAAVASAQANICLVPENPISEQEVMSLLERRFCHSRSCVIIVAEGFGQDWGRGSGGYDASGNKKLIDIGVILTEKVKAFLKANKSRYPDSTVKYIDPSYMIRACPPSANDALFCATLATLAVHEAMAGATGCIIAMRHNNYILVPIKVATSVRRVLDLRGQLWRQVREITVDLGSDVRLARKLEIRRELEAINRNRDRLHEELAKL
Summary of the method: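 In this biochemical qHTS validation, titrated compounds were tested against 1.25 nM PFK with 0.1 mM ATP and 0.5 mM F6P. Percent activity came from controls lacking or containing enzyme.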

[2] = qHTS profiling for inhibitors of Plasmodium falciparum proliferation (AID 504749); note: potency is the fitted concentration of half-maximal effect;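 for activity, negative = inhibition: 0% = DMSO vehicle and full inhibition = artemisinin control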; for all read-outs here: nearly all actives have a fitted effect of over 60% in size; details: P. falciparum in erythrocytes, SYBR Green DNA, 72 h; for activity, negative = inhibition: at 28.7 µM (top of the series)
Summary of the method: (§1)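 In a 72 h erythrocytic culture (37 C, humidified, 5% CO2) at 2.5% hematocrit and 0.3% starting parasitemia, compounds were tested; SYBR Green I in detergent lysis buffer stained parasite DNA overnight.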

[3] = tested on: 3D7; test: as above; details: P. falciparum in erythrocytes, SYBR Green DNA, 72 h; series mostly up to 28.7 µM
Summary of the method: as §1

[4] = tested on: 7G8; test: as above; details: P. falciparum in erythrocytes, SYBR Green DNA, 72 h; series mostly up to 28.7 µM
Summary of the method: as §1

[5] = tested on: AS120; test: as above; details: P. falciparum in erythrocytes, SYBR Green DNA, 72 h; series mostly up to 28.7 µM
Summary of the method: as §1

[6] = tested on: ATS189; test: as above; details: P. falciparum in erythrocytes, SYBR Green DNA, 72 h; series mostly up to 28.7 µM
Summary of the method: as §1

[7] = tested on: CP185; test: as above; details: P. falciparum in erythrocytes, SYBR Green DNA, 72 h; series mostly up to 28.7 µM
Summary of the method: as §1

[8] = tested on: CP191; test: as above; details: P. falciparum in erythrocytes, SYBR Green DNA, 72 h; series mostly up to 28.7 µM
Summary of the method: as §1

[9] = tested on: CP192; test: as above; details: P. falciparum in erythrocytes, SYBR Green DNA, 72 h; series mostly up to 28.7 µM
Summary of the method: as §1

[10] = tested on: CP194; test: as above; details: P. falciparum in erythrocytes, SYBR Green DNA, 72 h; series mostly up to 28.7 µM
Summary of the method: as §1

[11] = tested on: CP201; test: as above; details: P. falciparum in erythrocytes, SYBR Green DNA, 72 h; series mostly up to 28.7 µM
Summary of the method: as §1

[12] = tested on: CP203; test: as above; details: P. falciparum in erythrocytes, SYBR Green DNA, 72 h; series mostly up to 28.7 µM
Summary of the method: as §1

[13] = tested on: CP247; test: as above; details: P. falciparum in erythrocytes, SYBR Green DNA, 72 h; series mostly up to 28.7 µM
Summary of the method: as §1

[14] = tested on: CP286; test: as above; details: P. falciparum in erythrocytes, SYBR Green DNA, 72 h; series mostly up to 28.7 µM
Summary of the method: as §1

[15] = tested on: CP291; test: as above; details: P. falciparum in erythrocytes, SYBR Green DNA, 72 h; series mostly up to 28.7 µM
Summary of the method: as §1

[16] = tested on: P94_40; test: as above; details: P. falciparum in erythrocytes, SYBR Green DNA, 72 h; series mostly up to 28.7 µM
Summary of the method: as §1

[17] = tested on: PC49; test: as above; details: P. falciparum in erythrocytes, SYBR Green DNA, 72 h; series mostly up to 28.7 µM
Summary of the method: as §1

[18] = tested on: TAB109; test: as above; details: P. falciparum in erythrocytes, SYBR Green DNA, 72 h; series mostly up to 28.7 µM
Summary of the method: as §1

[19] = tested on: TAB113; test: as above; details: P. falciparum in erythrocytes, SYBR Green DNA, 72 h; series mostly up to 28.7 µM
Summary of the method: as §1

COc1cccc2c1C(=O)c1c(O)c3c(c(O)c1C2=O)C[C@@](O)(C(=O)CO)C[C@@H]3OC1CC(N)C(O)C(C)O1 (stereo not given in full)
inactive: Potency [1]
active: Potency ([2]; parasite line A) 2000 nM | Potency ([2]; parasite line B) 3160 nM | Potency [3] 1000 nM | Potency [4] 316 nM | Potency [5] 2240 nM | Potency [6] 2510 nM | Potency [7] 2240 nM | Potency [8] 2240 nM | Potency [9] 1900 nM | Potency [10] 4780 nM | Potency [11] 3790 nM | Potency [12] 4780 nM | Potency [13] 2240 nM | Potency [14] 398 nM | Potency [15] 3380 nM | Potency [16] 2000 nM | Potency [17] 5620 nM | Potency [18] 2000 nM | Potency [19] 2510 nM

CCCCCCCCCCCC(=O)OCC(O)C1OCC(O)C1O (stereo not given)
inactive: Potency [1] | activity, negative = inhibition ([2]; parasite line A) -2.73% | activity, negative = inhibition ([2]; parasite line B) 8.41% | Potency [3] | Potency [4] | Potency [5] | Potency [6] | Potency [7] | Potency [8] | Potency [9] | Potency [10] | Potency [11] | Potency [12] | Potency [13] | Potency [14] | Potency [15] | Potency [16] | Potency [17] | Potency [18] | Potency [19]

CCCC(=O)O[C@]1(C(=O)COC(C)=O)CC[C@H]2C3C[C@H](F)C4=CC(=O)C=CC4(C)[C@@]3(F)[C@@H](O)CC21C (stereo not given in full)
active: Potency [4] 11200 nM
inactive: Potency [1] | activity, negative = inhibition ([2]; parasite line A) -8.4% | activity, negative = inhibition ([2]; parasite line B) -24.8% | Potency [3] | Potency [5] | Potency [6] | Potency [7] | Potency [8] | Potency [9] | Potency [10] | Potency [11] | Potency [12] | Potency [13] | Potency [14] | Potency [15] | Potency [16] | Potency [17] | Potency [18] | Potency [19]

O=C(O)CC(O)CC(O)/C=C/c1c(C2CC2)nc2ccccc2c1-c1ccc(F)cc1 (stereo not given)
inactive: Potency [1] | activity, negative = inhibition ([2]; parasite line A) 5.32% | activity, negative = inhibition ([2]; parasite line B) -2.35% | Potency [3] | Potency [4] | Potency [5] | Potency [6] | Potency [7] | Potency [8] | Potency [9] | Potency [10] | Potency [11] | Potency [12] | Potency [13] | Potency [14] | Potency [15] | Potency [16] | Potency [17] | Potency [18] | Potency [19]

C[S+](C)CC[C@H](N)C(=O)O
inactive: Potency [1] | activity, negative = inhibition ([2]; parasite line A) 2.14% | activity, negative = inhibition ([2]; parasite line B) 12.4% | Potency [3] | Potency [4] | Potency [5] | Potency [6] | Potency [7] | Potency [8] | Potency [9] | Potency [10] | Potency [11] | Potency [12] | Potency [13] | Potency [14] | Potency [15] | Potency [16] | Potency [17] | Potency [18] | Potency [19]

CC1OC(OCC2OC(Oc3c(-c4ccc(OCCO)c(OCCO)c4)oc4cc(OCCO)cc(O)c4c3=O)C(O)C(O)C2O)[C@@H](O)C(O)C1O (stereo not given in full)
inactive: Potency [1] | activity, negative = inhibition ([2]; parasite line A) -11% | activity, negative = inhibition ([2]; parasite line B) 4.27% | Potency [3] | Potency [4] | Potency [5] | Potency [6] | Potency [7] | Potency [8] | Potency [9] | Potency [10] | Potency [11] | Potency [12] | Potency [13] | Potency [14] | Potency [15] | Potency [16] | Potency [17] | Potency [18] | Potency [19]

C=C[C@H]1CN2CCC1C[C@H]2[C@H](O)c1ccnc2ccc(OC)cc12 (stereo not given in full)
inactive: Potency [1]
active: Potency ([2]; parasite line A) 141 nM | Potency ([2]; parasite line B) 141 nM | Potency [3] 178 nM | Potency [4] 224 nM | Potency [5] 1410 nM | Potency [6] 1120 nM | Potency [7] 794 nM | Potency [8] 708 nM | Potency [9] 1690 nM | Potency [10] 1070 nM | Potency [11] 2130 nM | Potency [12] 1690 nM | Potency [13] 1260 nM | Potency [14] 1000 nM | Potency [15] 1200 nM | Potency [16] 1000 nM | Potency [17] 1260 nM | Potency [18] 501 nM | Potency [19] 708 nM

CC1(Cn2ccnn2)[C@H](C(=O)O)N2C(=O)C[C@H]2S1(=O)=O (stereo not given in full)
inactive: Potency [1] | activity, negative = inhibition ([2]; parasite line A) 4.59% | activity, negative = inhibition ([2]; parasite line B) 0.438% | Potency [3] | Potency [4] | Potency [5] | Potency [6] | Potency [7] | Potency [8] | Potency [9] | Potency [10] | Potency [11] | Potency [12] | Potency [13] | Potency [14] | Potency [15] | Potency [16] | Potency [17] | Potency [18] | Potency [19]

CCC(C(=O)O)C1OC(C(C)C(O)C(C)C(=O)C(CC)C2OC3(C=CC(O)C4(CCC(C)(C5CCC(O)(CC)C(C)O5)O4)O3)C(C)CC2C)C(C)CC1C (stereo not given)
inactive: Potency [1]
active: Potency ([2]; parasite line A) 141 nM | Potency ([2]; parasite line B) 158 nM | Potency [3] 100 nM | Potency [4] 79.4 nM | Potency [5] 79.4 nM | Potency [6] 158 nM | Potency [7] 224 nM | Potency [8] 100 nM | Potency [9] 169 nM | Potency [10] 75.7 nM | Potency [11] 95.3 nM | Potency [12] 37.9 nM | Potency [13] 112 nM | Potency [14] 141 nM | Potency [15] 60.1 nM | Potency [16] 70.8 nM | Potency [17] 251 nM | Potency [18] 112 nM | Potency [19] 79.4 nM

OCCN1CC(O)C(O)C(O)C1CO (stereo not given)
inactive: Potency [1] | activity, negative = inhibition ([2]; parasite line A) 13.3% | activity, negative = inhibition ([2]; parasite line B) 21.3% | Potency [3] | Potency [4] | Potency [5] | Potency [6] | Potency [7] | Potency [8] | Potency [9] | Potency [10] | Potency [11] | Potency [12] | Potency [13] | Potency [14] | Potency [15] | Potency [16] | Potency [17] | Potency [18] | Potency [19]
